± gives the standard deviation of the averaged measurements. The full ranking holds about 33,000 sequences; the median of “E-score (dimensionless, -0.5 to 0.5)” is about -0.049, and the highest 2% start at about 0.37. The entries come from a sample that favours the highest values as a whole.
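Note: 200 nM protein in PBS on universal arrays averaged over duplicate arrays.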

In the experiment the test system is T1, PmTbr T-box DNA-binding domain (GST fusion).
T1 sequence: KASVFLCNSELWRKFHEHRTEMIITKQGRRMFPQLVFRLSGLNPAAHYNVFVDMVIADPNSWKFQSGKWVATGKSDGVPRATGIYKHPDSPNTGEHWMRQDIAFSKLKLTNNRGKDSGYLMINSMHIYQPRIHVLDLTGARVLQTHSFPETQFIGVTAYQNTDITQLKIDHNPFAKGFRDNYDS
Briefly: PBM E-score of 8-mer (E-score (dimensionless, -0.5 to 0.5)); Tbr is Tbrain of the sea star Patiria miniata (Pm) or the sea urchin Strongylocentrotus purpuratus (Sp); higher = stronger binding preference. The note with it: the construct has about 5 more residues each side. On the procedure:
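Universal protein-binding microarray (Agilent AMADID 016060, 60-bp probes with a 35-bp variable region) incubated with 200 nM GST-fused Patiria miniata Tbr T-box DNA-binding domain (residues 272-466) in PBS pH 7.5. Scored for every ungapped 8-mer (given with its reverse complement) by the Universal PBM Analysis Suite as E-score (modified Wilcoxon-Mann-Whitney enrichment, range -0.5 to 0.5; >0.45 counts as bound) and Z-score of median probe intensity. Two replicate arrays (datasets 1 and 2).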
With CTGCGAGA, the “PBM E-score of 8-mer” value stood at 0.212 ± 0.035. Under TCGCTAAA stands 0.163 ± 0.043; under AGGTGGGA, 0.418 ± 0.01.

Consider CACACGTG, for which the “PBM E-score of 8-mer” value stood at 0.376 ± 0.019. Under AGTGAGAC stands 0.251 ± 0.023.

As for ACCAGCCT, the “PBM E-score of 8-mer” value is -0.14 ± 0.082. Then CAAACCCC, with -0.155 ± 0.069; and GAGGCGCC, with 0.269 ± 0.018. Take ACGGTGAC: the “PBM E-score of 8-mer” value is 0.285 ± 0.0079. Under TAGTGCCA stands 0.249 ± 0.0097; under CACCTTGC, 0.4191 ± 0.0029. Then GACCTTCA, with -0.0991 ± 0.0084.

CCTGTGAA: the “PBM E-score of 8-mer” value was 0.306 ± 0.0045.

For ATTGGGTC, the “PBM E-score of 8-mer” value was found to be -0.0189 ± 0.031. As for ATGTTTCA, the “PBM E-score of 8-mer” value is -0.174 ± 0.074. Then ATGCTGCC, with -0.293 ± 0.037; and AGTCCTAG, with -0.0285 ± 0.042.

For CCCGAATC, the “PBM E-score of 8-mer” value was 0.00343 ± 0.029. Consider CGGTGGGC, for which the “PBM E-score of 8-mer” value was -0.131 ± 0.04. Under ACAAGTCT stands 0.103 ± 0.044. Then CACCTACC, with 0.413 ± 0.015. Take CGGTGTTA: the “PBM E-score of 8-mer” value worked out at 0.37 ± 0.0083. For GGTGCAAA, the “PBM E-score of 8-mer” value amounted to 0.393 ± 0.0071.

For the sequence CAAGAGTG, the “PBM E-score of 8-mer” value is 0.154 ± 0.047. Then TCAAGAAA, with -0.17 ± 0.11; and CTCACATC, with 0.3693 ± 0.0021; and ATTGTGAG, with 0.2213 ± 0.00029. Under ACTGTTGA stands 0.123 ± 0.062. Under GGTGACGA stands 0.429 ± 0.013.

Turning to CCTACCAG, the “PBM E-score of 8-mer” value was 0.00153 ± 0.031. On to AGTGCGAG, for which the “PBM E-score of 8-mer” value stood at 0.405 ± 0.021. Then GCTGACTA, with -0.0402 ± 0.059. For AGGTGGGC, the “PBM E-score of 8-mer” value was -0.0782 ± 0.065. Turning to CTTACACA, the “PBM E-score of 8-mer” value was 0.277 ± 0.012.

With AAAGCGTG, the “PBM E-score of 8-mer” value came out at 0.2812 ± 0.0023. Under CAGTGTGC stands 0.0644 ± 0.04. Under CAAGCATG stands -0.0451 ± 0.032. Under CGTGACTC stands 0.0879 ± 0.021; under AAGTGGCG, 0.3473 ± 0.0029.

As to AATTGGCA, the “PBM E-score of 8-mer” value is 0.247 ± 0.036. Under CTAGGTCC stands -0.13 ± 0.071. Then GAAGTCTC, with 0.102 ± 0.062; and GTGTAGAA, with 0.164 ± 0.051. Regarding GAGTCACA, the “PBM E-score of 8-mer” value turned out to be 0.237 ± 0.0075. Then CAGAGGTC, with -0.0549 ± 0.0023.

For AAGTGCGA, the “PBM E-score of 8-mer” value was found to be 0.4835 ± 0.00061. Under ACTCGCCA stands 0.144 ± 0.015; under TCTCACCA, 0.372 ± 0.011. With CGTGCAGC, the “PBM E-score of 8-mer” value stood at 0.0118 ± 0.029. Under GCTTGGTA stands -0.112 ± 0.032; under AAGTTAGC, 0.192 ± 0.011; under ATCAGTGG, -0.0659 ± 0.059. Under GGGCGCTA stands 0.346 ± 0.018; under CTCCACAC, 0.341 ± 0.0092. Under CATTCACA stands 0.385 ± 0.0049.

Take AAGCGCCC: the “PBM E-score of 8-mer” value stood at -0.0238 ± 0.0037. Under CTCGGGAC stands -0.18 ± 0.058; under CCCAGGTA, -0.102 ± 0.03. For CATTCGCA, the “PBM E-score of 8-mer” value is 0.3497 ± 0.0027. AGTTGACG: the “PBM E-score of 8-mer” value came out at 0.153 ± 0.053. Then AACCTATA, with -0.0111 ± 0.13; and GAGGTGCC, with 0.409 ± 0.03. Under CGATCTAG stands 0.025 ± 0.0082; under CGAAAAAA, 0.00041 ± 0.062; under CCTAGGGA, -0.233 ± 0.015. For the sequence TAGGGTCA, the “PBM E-score of 8-mer” value is -0.0997 ± 0.066.

On to CACCTGGA, for which the “PBM E-score of 8-mer” value worked out at 0.366 ± 0.025. Under ACTGCGAG stands 0.179 ± 0.04. Under GATAACGC stands 0.246 ± 0.0034; under ACGAAACG, 0.16 ± 0.01; under AGGCGACC, -0.13 ± 0.17. Then ACGAATTG, with 0.0628 ± 0.039; and AGAGGTGG, with 0.316 ± 0.0057.

Consider ATAGGTGG, for which the “PBM E-score of 8-mer” value was determined as 0.26 ± 0.051. For the sequence ATCACCTC, the “PBM E-score of 8-mer” value was 0.4197 ± 0.00045.

On to CCTAACAC, for which the “PBM E-score of 8-mer” value came out at 0.4369 ± 0.0041.

Regarding AGTGGCAA, the “PBM E-score of 8-mer” value was 0.304 ± 0.039. Consider CATCGCAG, for which the “PBM E-score of 8-mer” value was determined as 0.0526 ± 0.063. As for GATGCCAC, the “PBM E-score of 8-mer” value is 0.182 ± 0.072.

In the case of CTGTGAGA, the “PBM E-score of 8-mer” value was 0.314 ± 0.0081. Take CCTGGAAA: the “PBM E-score of 8-mer” value is -0.133 ± 0.014. Consider GACCTCGC, for which the “PBM E-score of 8-mer” value came to 0.0974 ± 0.064. Then CAAGTGGC, with 0.268 ± 0.028; and GAGACAGC, with 0.0107 ± 0.051. Under AACACACT stands 0.229 ± 0.021. Under AAACTTCG stands 0.00852 ± 0.068.

The record behind these values is the supplement of paper PMC4166925.
